Bioassay records as filed in PubChem.
An excerpt weighted towards active compounds, which were near 12% of everything screened.
Sfp inh: qHTS Assay for Inhibitors of Bacillus subtilis Sfp phosphopantetheinyl transferase (PPTase). Potency, µM, inactives show largest response in the series, negative = inhibition, hits mostly inhibitors. hit rate 3.5% among 310,000. Biochemical Sfp PPTase activity, qHTS;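 also: the enzyme is Sfp with the accession as filed and its product quenches rhodamine fluorescence; 0% = enzyme reaction without inhibitor and -100% = no enzyme wells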
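Fluorescence-quenching assay: 15 nM Sfp-PPTase preincubated 15 min at room temperature with compound, then 5 uM rhodamine-CoA and 12.5 uM BHQ-2-labelled YbbR peptide added. Fluorescence (ex 525/em 598 nm) read at start and after 30 min; difference gives rate.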
HP1b chromo inh: HTS for Inhibitors of HP1-beta Chromodomain Interactions with Methylated Histone Tails | Chromobox protein homolog 1 (Homo sapiens), P83916 | AlphaScreen HP1-beta / biotin-H3K9me3 peptide binding | Potency, µM (doses to about 114 µM), inactives show top-dose activity change, negative = inhibition, usual class: inhibitors | hit rate 0.56% among 390,000 | AID 540317, 2011; also: nearly all actives have a fitted effect of over 70% in size
Target sequence (P83916 whole entry, looked up): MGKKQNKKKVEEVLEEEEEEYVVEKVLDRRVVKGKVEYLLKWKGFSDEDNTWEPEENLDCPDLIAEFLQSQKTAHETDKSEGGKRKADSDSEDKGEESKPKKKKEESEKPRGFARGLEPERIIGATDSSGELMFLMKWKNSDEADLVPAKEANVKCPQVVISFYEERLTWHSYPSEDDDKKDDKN
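Compound inhibition of the preformed complex between 50 nM HP1-beta and 50 nM biotinylated H3K9me3 peptide was read by AlphaScreen. Buffer was PBS pH 7.4 with 0.01% Tween-20. Incubations ran 30 min at room temperature, with 10 ug/mL donor/acceptor beads.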
L3MBTL1 block: qHTS Assay for the Inhibitors of L3MBTL1; Lethal(3)malignant brain tumor-like protein 1 (Homo sapiens), Q9Y468; AlphaScreen L3MBTL1–H3K9me1 peptide binding; Potency, µM (series often up to 57.1 µM), inactives show at the top dose activity, negative = inhibition, hits mostly inhibitors; hit rate 0.66% among 230,000; also: % is scaled to controls: 0 for no effect and ±100 for the full control effect; nearly all actives have a fitted effect of over 60% in size
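AlphaScreen proximity signal between nickel-chelate acceptor and streptavidin donor beads (final 10 ug/mL) reports binding of 50 nM L3MBTL1 to 75 nM biotin-H3 K9me1 peptide; complex incubated with compounds 30 min at room temperature; cefsulodin titration as control.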
BAZ2B block: qHTS Assay for Inhibitors of BAZ2B; AlphaScreen BAZ2B-H3K14Ac peptide displacement; Bromodomain adjacent to zinc finger domain protein 2B (Homo sapiens), Q9UIF8; Potency, µM (highest dose often 114 µM), inactives show at the highest dose activity change, negative = inhibition, hits mostly inhibitors; hit rate 4.4% among 360,000; also: % is scaled to controls: 0 for no effect and ±100 for the full control effect; nearly all actives have a fitted effect of over 60% in size
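Inhibition is scored as reduced AlphaScreen emission. The BAZ2B/b-H3(5-23)K14Ac complex (50 nM each) in PBS pH 7.4, 0.01% Tween-20 meets compound (up to 110 uM) for 30 min at RT before bead addition.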
JMJD2A Tudor inh: qHTS Assay for Inhibitors of JMJD2A-Tudor Domain; AlphaScreen JMJD2A-Tudor / H3K4me3 peptide binding; Potency, µM (top dose mostly 114 µM), for the others: top-dose activity change, negative = inhibition, actives largely listed as inhibitors; hit rate 4.4% among 390,000; also: % is scaled to controls: 0 for no effect and ±100 for the full control effect; nearly all actives have a fitted effect of over 50% in size
G9a block: qHTS Assay for Inhibitors of Histone Lysine Methyltransferase G9a; hit rate 8.8% among 350,000; G9a H3K9 monomethylation, AlphaScreen, 2 h; Histone-lysine N-methyltransferase EHMT2 (Homo sapiens), Q96KQ7; AID 504332, 2011; Potency, µM (top dose mostly 102 µM), without a hit: at the highest dose activity, negative = inhibition, actives largely listed as inhibitors; also: % is scaled to controls: 0 for no effect and ±100 for the full control effect; nearly all actives have a fitted effect of over 75% in size
Target sequence (Q96KQ7 913-1193 limits assumed): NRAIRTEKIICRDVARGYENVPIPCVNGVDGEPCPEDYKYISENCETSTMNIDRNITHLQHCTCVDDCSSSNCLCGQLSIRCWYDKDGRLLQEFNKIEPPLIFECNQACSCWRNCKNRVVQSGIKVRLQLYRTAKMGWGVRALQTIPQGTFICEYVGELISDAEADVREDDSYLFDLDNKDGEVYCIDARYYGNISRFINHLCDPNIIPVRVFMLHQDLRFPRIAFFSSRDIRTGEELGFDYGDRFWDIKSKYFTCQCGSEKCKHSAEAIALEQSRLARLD
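G9a (20 nM) preincubated 15 min RT with compounds, then 500 nM biotinylated H3K9 peptide and 20 uM SAM added; 2 h RT reaction. Monomethyl-H3K9 product detected by AlphaScreen with anti-H3K9me1 antibody, streptavidin donor and anti-rabbit IgG acceptor beads.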
The depositor's hits bear a star; ? = inconclusive; . = no result given; [ ] = remark or other dose. Calls follow the shape of the dose curve; as a rule, active = well fitted curve in the direction sought with a large enough effect; inconclusive = small, poorly fitted or top-dose-only effect, or another doubt; inactive = no such curve, though single readings can be large; an effect the other way counts as inactive or inconclusive. Potency is read from the fitted curve at half-maximal effect.

SMILES	Sfp inh	HP1b chromo inh	L3MBTL1 block	BAZ2B block	JMJD2A Tudor inh	G9a block
CC(=O)NC(c1ccccc1)c1cc([N+](=O)[O-])c2cccnc2c1O (stereo unspecified)	2.2µM*	-3%	7.1µM*	3.5µM*	10µM*	10µM*
COc1ccc(CN2CCN(C(=O)CC(C)C)CC2)cc1Br	-28%	27%	5%	?	79µM*	10µM*
CSC(SC)=C(C#N)C(=O)c1ccccc1	7.9µM*	-20%	-4%	-18%	-3%	50µM*
COc1cc(CC2C(=O)Nc3ccccc32)cc(C)c1O (stereo unspecified)	7%	16%	.	-12%	-10%	35µM*
COc1ccc(NC(=O)CSc2nnc(NC(=O)Nc3ccccc3)s2)c(OC)c1	.	48%	.	2%	-2%	-24%[59 µM]
Cc1cc(NC(=O)COC(=O)CCNS(=O)(=O)c2ccccc2)n(-c2ccccc2)n1	.	40%	-6%	5%	-5%	12%[2.33 µM]
Cc1cc(C)cc(-n2ccnc2SCC(=O)Nc2nc3ccc(C)cc3s2)c1	.	5%[57 µM]	.	-15%	-22%	-3%[59 µM]
Cc1ccccc1SCC(=O)Nc1ccc(N2CCOCC2)cc1	17%	-4%	.	-37%	-32%	-6%[59 µM]
COc1ccc(C2C=C(C34CC5CC(CC(C5)C3)C4)NC(=S)N2)cc1 (stereo unspecified)	2%	-7%	-2%	?	?	?
CCN(CC)CCNC(=O)c1ccc(NC(=O)c2ccc(S(=O)(=O)N(C)c3ccccc3OC)cc2)cc1	.	-7%	.	.	-26%	.
O=c1cc(-c2ccccc2)oc2cc(OCc3ccccc3)cc(O)c12	1%	20%	-3%	-25%	-17%[11.4 µM]	-6%[59 µM]
Oc1ccccc1C1NN=C(c2ccccc2)S1 (stereo unspecified)	2%	77%	6%	18µM*	-20%	.
CCOc1ncccc1C(=O)Nc1ccc(F)c(Cl)c1	28%	41%	-3%	37%	-5%	22%
O=C(Oc1ccccc1)N1CCC2(CC1)CCN(c1ccncc1)CC2	14%	.	.	.	.	3%[12.7 µM]
CCOc1ccccc1N1CC(C(=O)N2CCc3ccccc3C2)CC1=O (stereo unspecified)	15%	-9%	.	-8%	28µM*	29%[12.7 µM]
CCOC(=O)CSc1nnc(CNC(=O)c2cccs2)n1Cc1ccccc1	17%	7%	2%	-29%	-15%	?
CC(C)(C)C1CCc2c(sc(NC(=O)c3cc4ccccc4c(=O)o3)c2C(N)=O)C1 (stereo unspecified)	.	8%	.	4%[57.1 µM]	-3%	10µM*
CCc1nnc(N2C(=N)SCC2=O)s1	50µM*	-2%	-2%	79µM*	28µM*	28µM*
COc1cc2c(cc1NCc1ccccn1)oc1ccccc12	-26%	?	-12%	45µM*	45µM*	?
O=c1c(C(c2ccc(O)cc2)c2c(O)nc3n(c2=O)CCCS3)c(O)nc2n1CCCS2	25µM*	20%	0%	-39%	?	?
CCCS(=O)(=O)N1CCCC(C(=O)Nc2ccc3c(c2)CCC3)C1 (stereo unspecified)	1%	17%	.	-11%	-16%	4%[12.7 µM]
CC(=Nc1ccccc1O)c1sc2ccccc2c1O	-6%	8%	-2%	?	?	?
CCCCN(CCCC)S(=O)(=O)c1ccc(NC(=O)Cc2cccs2)cc1	19%	-27%	.	?	45µM*	-36%[59 µM]
c1cc2c(cc1C1CCCCC1)c1c3n2CCN[C@H]3CCC1	5.6µM*	.	.	.	.	.
CCOC(=O)c1ccc(N2C(=O)CC(C(=O)OC)=C2C)cc1	-3%	-9%	-17%[11.4 µM]	-4%	-32%	-39%[59 µM]
SMILES	Sfp inh	HP1b chromo inh	L3MBTL1 block	BAZ2B block	JMJD2A Tudor inh	G9a block
CC(C)OCCCNC(=O)CCCN1C(=O)CCn2nc(-c3cccn3C)cc21	.	-1%[57 µM]	.	-20%	-19%	-10%[59 µM]
Nn1c(=S)[nH]nc(Cc2ccc(O)cc2)c1=O	16µM*	4%	-1%	?	-5%	?
COC(=O)N/N=C/c1cc(C)n(-c2ccc(Br)cc2)c1C	-9%	?	-18%	45µM*	-25%	.
CC1CC(C)CN(c2oc(Cc3ccccc3)nc2C#N)C1 (stereo unspecified)	-1%	?	?	14µM*	?	11µM*
CCCNC(=O)Cn1nc(-c2ccc(OC)cc2)c2cnc3ccc(F)cc3c21	.	10%	.	-36%	-27%	-4%[59 µM]
COc1ccc(-c2nc(-c3cccc(C)c3)nc(Cl)c2C#N)cc1	11%	.	11%	-35%	.	50µM*
C/C=C/OC(=O)NC(c1ccccc1)[C@]1(C(C)=O)CCCC1=O (stereo partly specified)	6%	.	.	.	.	.
O=C(CN1C(=O)/C(=C/c2ccccc2)SC1=S)NNC(=O)c1ccccc1O	7%	35%	?	79µM*	-17%	-4%
CCCCOC(=O)Nc1sc2c(c1C(=O)OC)CCC2	50µM*	28%	10%	32%	38%	?
Cc1ccc2c(c1)nnn2C1CCN(S(=O)(=O)c2ccc(C(=O)N3C(C)CCCC3C)cc2)CC1 (stereo unspecified)	-16%	5%	-1%	?	50µM*	25µM*
Nc1nc(CN2CCN(c3ccc(F)cc3)CC2)nc(N2CCCc3ccccc32)n1	4%	-9%	-17%	-64%	50µM*	40µM*
CCc1oc2ccccc2c1C(=O)c1cc(I)c(O)c(I)c1	40µM*	.	.	.	.	-40%[59 µM]
c1ccc(OCCOCCN2CCOCC2)cc1	11%	24%	.	11%	-4%	25%
C=CCNC(=O)c1ccc(NC(=O)C2=CSCCO2)cc1	14%	2%[57 µM]	.	18%	-21%	95%[59 µM]
O=C(C[n+]1ccc(-c2nnc3n2CCCCC3)cc1)c1ccc(Cl)cc1	-11%	43%	11%	-1%	-13%	.
Cc1cc(C)nc(SSc2nc(C)cc(C)n2)n1	2.2µM*	35%	-4%	4%	10µM*	0.4µM*
COc1ccc(N2CCN(C(c3ccccc3)c3nnnn3Cc3ccc(F)cc3)CC2)cc1 (stereo unspecified)	13%	-22%	-22%	-50%	?	22µM*
Cc1ccc2sc(N(CCCN(C)C)C(=O)CCS(=O)(=O)c3ccccc3)nc2c1C	?	48%	.	-31%	-1%	16µM*
